# Measured values: PubChem BioAssay (NCATS)
# Results filed as inconclusive are left out. Entries that show only a call come without a potency. Active and inactive are the calls of the source. Calls come from the whole dose curve; as a rule, active = well fitted cell-killing curve with a large enough effect; inconclusive = small, poorly fitted or top-dose-only effect; inactive = no such curve, though single readings can be large or run the other way.
# Test: qHTS of pediatric cancer cell lines to identify multiple opportunities for drug repurposing: Confirmatory screen for DAOY cells (AID 1347114); note: nearly all actives have a fitted effect of over 65% in size
# Conditions: DAOY medulloblastoma cells viability, cytotoxicity qHTS; series mostly up to 45.9 µM
# Excerpt: Drug repurposing or repositioning has been offered as a strategy for drug development in oncology programs. This approach has special potential for childhood cancers and other rare or orphan diseases, where the expected return on new drug development has been a disincentive to pharmaceuticals.
# In this project we exploit the poly-pharmacology of drugs to discover new indications via phenotypic screening of a panel of 19 well-characterized cell lines derived from solid tumors seen in children and adolescents. The goal is to identify approved drugs with previously unrecognized anticancer properties that has the potential to reveal new mechanisms and biological processes involved in carcinogenesis or drug resistance. We employed a titration-based paradigm (quantitative high-throughput screening or qHTS), where all compounds were tested at multiple concentrations for their effect on cell viability. Concentration-response curves (CRCs) were derived directly from the primary screen, and both potency and efficacy values were used to identify compounds with robust bioactivity profiles. We screened the NIH Chemical Genomics Center (NCGC) Pharmaceutical Collection (NPC) and Mechanism Interrogation Plate (MIPE) small molecule collections of approved and investigational compounds against these cell lines; and measured metabolically active cells after 48 hours of compound treatment as a proxy for cell viability.
# Assay Submitter: Nathalia J. Martinez, National Center for Advancing Translational Sciences, National Institutes of Health, Rockville, MD, USA; email: natalia.martinez@nih.gov
# [1] Shen, M et al. Quantitative high-throughput phenotypic screening of pediatric cancer cell lines identifies multiple opportunities for drug repurposing. Oncotarget 2017 Dec 19;9(4):4758-4772. PMID 29435139.
# The cells were obtained from University of North Carolina (UNC), Pediatric Preclinical Testing Program (PPT), and Coriell Institute (CI).
# qHTS cell viability assay:
# Cells were assayed in growth media at a density of 500-1,000 cells/well. Five microliters of cells were dispensed into 1,536-well, white, solid-bottom, TC-treated plates (Greiner Bio One) using a multidrop dispenser and incubated at 37 degrees C, 5% CO2, under a humidified atmosphere for 5 hours. Twenty-three nanoliters of compounds and controls (neutral control DMSO or positive control bortezomib at final concentration of 2.3 µM) were subsequently transferred by Kalypsys pintool. For primary screens, the MIPE collection was tested at 11-point dilutions (final concentrations range from 0.78 nM to 46 µM) and the NPC collection at 8-point dilutions (final concentrations range from 0.59 nM to 46 µM). Compounds tested in follow-up screens were assayed at 11-point dilutions. Cells were incubated for 48 hours, followed by addition of 3 uL of CellTiter-Glo (Promega). After a 15 min incubation at room temperature, samples were analyzed for luminescence intensity using a ViewLux High-throughput CCD imager equipped with clear filters.
# Potency is the fitted concentration of half-maximal effect.
row,Compound,Potency
1,CC[n+]1c(-c2ccccc2)c2cc(N)ccc2c2ccc(N)cc21,13.1 µM (active)
2,CCCCCCCCC(=O)NCc1ccc(O)c(OC)c1,inactive
3,C[C@@H]1C[C@@H]([C@H](O)CC2CC(=O)NC(=O)C2)C(=O)[C@@H](C)C1,inactive
4,COC(=O)C1=CCCN(C)C1,inactive
5,O=C(O)Cc1ccccc1,inactive
6,COc1ccc(C(=O)N2CCCC2=O)cc1,inactive
7,ClC1=C(Cl)C2(Cl)C(CBr)CC1(Cl)C2(Cl)Cl (stereo unspecified),inactive
8,COc1ccc2c(C(=O)c3ccc(Cl)cc3)c(C)n(CC(=O)O)c2c1,inactive
9,CCCCCCCCCCCC[N+](C)(C)CCOc1ccccc1,18.5 µM (active)
10,CCc1ccc(C2CCNCC2)cc1,inactive
11,Cc1ccc([N+](=O)[O-])[c]2c1[O][Hg]2,5.22 µM (active)
